Assay results taken from ChEMBL document CHEMBL3988442, “University of Dundee, Small-Polar-MMV Screening Library” (2021).
In all, about 53,000 compounds went through this assay and about 900 (1.7%) showed an effect of 50% or more. This excerpt belongs to a sample that is enriched for strong results.

Each compound was assayed on Mycobacterium tuberculosis (assay: Cornell - Phenotypic assay to identify agents that inhibit growth of Mycobacterium tuberculosis). Details: 10 mM as filed; unlikely as a test dose.
Format: functional
Set-up: scale not given: direction of the effect not stated beside the values

Compound	Percent Effect [%]
CN1C(=O)C2(CC(=O)Nc3[nH]ncc32)c2cc(Cl)ccc21 (stereo not given)	9.602
CC(NC(=O)N1CCN(c2ccc(Cl)cc2)CC1)C(=O)N1CCSCC1 (stereo not given)	21.43
O=C(NCc1cccs1)NCC(O)c1ccoc1 (stereo not given)	18.49
CC(OCC1CC1)C(=O)Nc1ccn(Cc2ccccc2)n1 (stereo not given)	-1.057
c1ccc(COC2CCN(c3cncc(-n4cccn4)n3)CC2)cc1	60.34
CC(=O)NCc1cc2n(n1)CCN(Cc1cccc(Cl)c1Cl)C2	13.71
CCC(=O)c1ccccc1NN1c2ccccc2C(=O)C1(C)OC (stereo not given)	13.72
c1cnn(CCNCc2csc(-c3ccsc3)n2)c1	-2.857
Cc1n[nH]c(C)c1S(=O)(=O)N1CCC(Oc2cnccn2)CC1	6.999
Oc1ccc(N(CCc2ccccc2)CCn2cncn2)cc1	107
CCc1ccc(-c2cn3c(C(=O)NCC(C)C(=O)NC)csc3n2)cc1 (stereo not given)	9.06
O=S(=O)(NCCCn1cncn1)c1ccc2c(c1)OCCO2	-20.65
COCC(=O)N(Cc1ccc2[nH]ccc2c1)C1CC1	26.94
CN1CCN(CC(CC(=O)Nc2ccc(Cl)cc2)C(=O)O)CC1 (stereo not given)	46.61
O=C(NCCCOCC1CCCO1)c1cccnc1N1CCCC1 (stereo not given)	105.2
CCc1nnc(CN(C)C(=O)C2CC(=O)N(C3CC3)C2)o1 (stereo not given)	20.13
Cc1cc2c(cc1Cl)C=CC1(CCN(CC(=O)N3CCCC3)CC1)O2	63.41
O=C(c1cc[nH]n1)N1CCOCC2(C1)CN(c1ccccc1)C(=O)CO2 (stereo not given)	56
Cc1cccnc1CN(C)C(C(=O)O)c1ccc(C(C)(C)C#N)cc1 (stereo not given)	37.7
CCCN1C(=O)CC(N2CCN(c3ccc(F)cc3)CC2)C1=O (stereo not given)	-5.623
CCC1(O)CCCN(c2nc(-c3ccccn3)nc3c2c(C)nn3C)C1 (stereo not given)	23.24
Cc1ccccc1N1CCN(c2nc(N(C)C)nc3c2CCNC3)CC1	-18.26

Compound	Percent Effect [%]
COc1cc(OC)cc(-c2noc(CN)n2)c1	-71.7
COc1ccc([C@@H]2CN(Cc3ccncc3)C[C@H]2c2cc[nH]n2)cc1.O=C(O)CC(O)(CC(=O)O)C(=O)O	34.94
Cc1nccn1-c1ccc(C(=O)NCC(F)(F)F)nn1	18.88
CCc1cc(=O)[nH]c(-n2nc(C3CC3)cc2NC(=O)C2CC2)n1	108.9
CCCC(=O)NCCc1cc(NC)nc(-c2ccccn2)n1	8.218
Cc1cc(C2CCC2)nc(N2CCC3(CCNC(=O)CC3)CC2)n1	19.37
CCS(=O)(=O)Nc1ccc(C(=O)NCCCN2CCCC2)cc1	-15.51
O=C1CCC2(CCN(Cc3cscn3)CC2)CN1CCCO	5.461
CC(C)c1n[nH]c(C2CN(C(=O)c3ncoc3C(C)C)CCO2)n1 (stereo not given)	-2.194
CCn1cc(NC(=O)CN2CCC(Oc3ccc(F)cc3)CC2)c(C)n1.Cl	59.25
Cc1cc(C)c(C(=O)N(C)CCN(C)C(=O)c2[nH]c(C)cc2C)[nH]1	1.614
Cc1ccc(-c2ccccc2CC2(C(=O)NC(C)C)CCCNC2)cc1 (stereo not given)	60.07
COc1ccccc1C1CC(=O)Nc2c1c(=O)[nH]n2C1CCCC1 (stereo not given)	42.49
Cc1cc(C(=O)N2CC[C@H]3[C@@H]2CCC(=O)N3c2ccccc2)no1	0.08428
CCOCC(=O)N1CCC(CSCc2ccco2)CC1	34.18
O=C(CSC1CCCC1)N1CCN(C(=O)C2CC2c2ccccc2)CC1 (stereo not given)	57.68
CCOC(=O)c1n[nH]cc1-c1cncn1CCCn1nc(C)cc1C.Cl	25.38
Cc1c(C(=O)N2CCN(C)CC2)n(C)c2ccc(Cl)cc12	29.74
CCNC(=O)[C@H]1CN(Cc2ccccc2)C[C@@H]1C(=O)c1ccccc1	41.32
CC(C)(C)CNC(=O)c1ccc(C(=O)O)nc1	11.56
CCNC(=O)C1CCN(c2nccc(C3CCCC3)n2)C1 (stereo not given)	13
CC(C)C(=O)N1CC[C@H]2N(C)CC[C@@]2(C(=O)N2CCOCC2)CC1.O=C(O)C(F)(F)F	-25.99

Compound	Percent Effect [%]
Cc1nc(C(=O)Nc2cccnc2)c(C(C)C)s1	51.63
CS(=O)(=O)N1CCCC12CCCN(S(=O)(=O)c1cc(F)cc(F)c1)C2 (stereo not given)	2.906
CC(C)c1nnc(CN(C)C(c2ccccc2)c2ccc(F)cc2)o1 (stereo not given)	32.65
CC(C)CN1Cc2c(C(=O)N(C)C)ncn2-c2ccccc2S1(=O)=O	-10.19
CCC1c2cccn2CCN1C(=O)c1ccc2nonc2c1 (stereo not given)	10.7
Cn1cc(C2=NOC(C(=O)NC3(c4cccc(F)c4)CCCC3)C2)cn1 (stereo not given)	-24.87
O=C(O)CC(O)(CC(=O)O)C(=O)O.O[C@@]1(c2ccccn2)CC[C@H]2CN(Cc3cccc(Cl)c3Cl)C[C@H]21	3.215
CN1CCc2nnc(C3CCCN3S(=O)(=O)c3ccc(F)cc3)n2CC1 (stereo not given)	59.34
COc1cc(N2C[C@H]3CN(Cc4ccccn4)C[C@H]3C2)ncn1.O=C(O)C(F)(F)F	8.566
Cc1cc(-c2cnc(NC3CC3)nc2-c2ccoc2)on1	-15.23
Fc1ccccc1-c1nccnc1C1CCCNC1 (stereo not given)	6.685
COCCCNC(=O)C(C)n1nc(-c2ccco2)cc(N)c1=O (stereo not given)	37.24
Cc1ncccc1CNCC1CCN(CC(C)O)CC1 (stereo not given)	-13.7
Cc1nc(-n2nc(C3CC3)cc2NC(=O)C(C)C)[nH]c(=O)c1C	77.31
Cc1cc(NCCS(C)(=O)=O)nc2cc3c(cc12)CCC3	21.34
CCOc1ccc(NC(=O)NCCCN(C)S(C)(=O)=O)cc1C	30.17
CN(C)c1cc(C2CCCNC2)ccn1.Cl.Cl (stereo not given)	40.71
Cc1noc(C)c1CNC(=O)NCCC(=O)N1CCCc2ccccc21	-5.48
Cc1cc(C)n(C2CN(Cc3noc(C4CC4)n3)C2)n1	7.043
Cc1noc(NC(=O)c2ccc(OC(F)(F)F)cc2)n1	104.6
O=C(c1ccno1)N1CCn2cc(CN3CCCCC3)nc2C1	6.548
